Experimental data from PubChem BioAssay.
Activity calls are given as the source filed them.

Experiments:
[1] = compound effects on lung adenocarcinoma cell viability – A549, calcein-AM fluorescence, 48 h, basal, profiling panel (AID 1162); conditions: higher = more signal
[2] = compound effects on differentiated 3T3-L1 adipocyte viability – cell-based, 3T3-L1 adipocytes, calcein-AM fluorescence, 48 h, basal, profiling panel (AID 1163); conditions: 3T3-L1 adipocytes viability, higher = more signal
[3] = compound effects on hepatocellular carcinoma cell viability – HepG2, calcein-AM fluorescence, 48 h, basal, profiling panel (AID 1164); conditions: higher = more signal
[4] = compound effects on multiple myeloma cell viability – MM1S, calcein-AM fluorescence, 48 h, basal, profiling panel (AID 1165); conditions: higher = more signal
[5] = calcein-AM signal in unstimulated myeloma cells – cell-based, calcein-AM fluorescence, 48 h, PK04 Diversity Set, profiling panel (AID 1166); conditions: RPMI8226 myeloma viability, higher = more signal;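 also: cells grown under basal conditions without added stimulus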
[6] = JC-1 mitochondrial signal, unstimulated HepG2 cells – cell-based, JC-1 fluorescence, 24 h, 100 nL compound, profiling panel (AID 1167); conditions: HepG2 mitochondrial potential, higher = more signal
[7] = JC-1 mitochondrial signal, unstimulated adipocytes – cell-based, JC-1 fluorescence, 3T3-L1 adipocytes, 24 h, 100 nL compound, profiling panel (AID 1168); conditions: JC-1 mitochondrial fluorescence, higher = more signal, called active from +8 up or from −8 down
[8] = JC-1 mitochondrial signal, unstimulated myeloma cells – cell-based, JC-1 fluorescence, RPMI8226, 24 h, 100 nL compound, profiling panel (AID 1169); conditions: JC-1 mitochondrial potential fluorescence, higher = more signal
[9] = JC-1 mitochondrial signal, unstimulated MM1S myeloma – cell-based, JC-1 fluorescence, 24 h, 100 nL compound, profiling panel (AID 1170); conditions: MM1S mitochondrial potential, higher = more signal
[10] = resazurin metabolic signal in A549 cells – cell-based, resazurin fluorescence, 24 h, PK04 Diversity Set, profiling panel (AID 1171); conditions: A549 viability, higher = more signal, called active from +8 up or from −8 down
Also: test concentration not given here.

Q: With `COC(=O)[C@H](C)NC(=O)CCC1CC(OC(=O)NCc2cccc3ccccc23)CC2(CCCC(COC(=O)NCCc3ccc(Cl)cc3)O2)O1` (stereo not given in full) as the molecule, how does the z-score [1] read?
A: 0.346

Q: What about the z-score [2] of the same molecule?
A: 0.118

Q: And the z-score [3]?
A: 0.0326

Q: And the z-score [4]?
A: -0.333

Q: What about the z-score [5] of the same molecule?
A: -0.94

Q: What about the z-score [6] of the same molecule?
A: 0.159

Q: What about the z-score [7] of the same molecule?
A: -0.294 (inactive)

Q: And the z-score [8]?
A: -0.318

Q: What about the z-score [9] of the same molecule?
A: -0.197

Q: What about the z-score [10] of the same molecule?
A: 0.871 (inactive)

Q: With `C=C(/C(=C/C[C@@H](OC(=O)c1ccncc1)c1ccc(OCCO)cc1)c1cnc2ccccc2c1)C(C)C` as the molecule, how does the z-score [1] read?
A: 0.476

Q: What about the z-score [2] of the same molecule?
A: 0.443

Q: And the z-score [3]?
A: -0.477

Q: And the z-score [4]?
A: -1.78

Q: And the z-score [5]?
A: 0.448

Q: What about the z-score [6] of the same molecule?
A: 2.2

Q: What about the z-score [7] of the same molecule?
A: -0.883 (inactive)

Q: And the z-score [8]?
A: -0.736

Q: And the z-score [9]?
A: -0.48

Q: And the z-score [10]?
A: -0.464 (inactive)

Q: For `CO[C@@H]1COC(=O)CC=C[C@@H](C)[C@@H]2C=C[C@H](O)[C@@H](COC(=O)[C@H](C)NC(=O)CC=C[C@H]1C)O2`, which z-score [1] is on record?
A: 0.495

Q: What about the z-score [2] of the same molecule?
A: 0.29

Q: And the z-score [3]?
A: -0.857

Q: And the z-score [4]?
A: 0.23

Q: What about the z-score [5] of the same molecule?
A: 0.706

Q: And the z-score [6]?
A: -0.086

Q: And the z-score [7]?
A: -1.62 (inactive)

Q: What about the z-score [8] of the same molecule?
A: 0.583

Q: What about the z-score [9] of the same molecule?
A: -0.385

Q: What about the z-score [10] of the same molecule?
A: 0.612 (inactive)

Q: For `CCN1C(=O)[C@H]2[C@H]3[C@H](O)[C@H](O)CC(=NOCc4ccccc4)[C@H]3CC[C@H]2C1=O`, which z-score [1] is on record?
A: -0.803

Q: What about the z-score [2] of the same molecule?
A: -0.0387

Q: What about the z-score [3] of the same molecule?
A: -0.228

Q: And the z-score [4]?
A: -0.463

Q: What about the z-score [5] of the same molecule?
A: -0.644

Q: And the z-score [6]?
A: -1.13

Q: And the z-score [7]?
A: -1.37 (inactive)

Q: And the z-score [8]?
A: 0.462

Q: And the z-score [9]?
A: 0.515

Q: And the z-score [10]?
A: -0.0275 (inactive)

Q: Which z-score [1] does the source give for `COc1ccc(O[C@H]2C=C[C@@H](c3ccccc3)O[C@@H]2COC(=O)N2CCCCC2)cc1` here?
A: -0.0152

Q: And the z-score [2]?
A: -0.303

Q: And the z-score [3]?
A: 0.0678

Q: What about the z-score [4] of the same molecule?
A: -0.979

Q: What about the z-score [5] of the same molecule?
A: -1.22

Q: What about the z-score [6] of the same molecule?
A: 1.23

Q: What about the z-score [7] of the same molecule?
A: -0.0796 (inactive)

Q: And the z-score [8]?
A: -0.358

Q: And the z-score [9]?
A: 0.125

Q: And the z-score [10]?
A: 1.57 (inactive)

Q: Which z-score [1] does the source give for `COC(=O)[C@@H]1CC[C@H](C)[C@@H](c2ccc(C)cc2)N1C(=O)c1ccc(C=NOC(C)CN2CCCCc3nc(C)c(C)cc32)cc1` (stereo not given in full) here?
A: -1.19

Q: What about the z-score [2] of the same molecule?
A: -0.0501

Q: What about the z-score [3] of the same molecule?
A: -2.59

Q: And the z-score [4]?
A: -2.73

Q: What about the z-score [5] of the same molecule?
A: -4

Q: What about the z-score [6] of the same molecule?
A: -0.414

Q: What about the z-score [7] of the same molecule?
A: -1.72 (inactive)

Q: What about the z-score [8] of the same molecule?
A: -1.16

Q: What about the z-score [9] of the same molecule?
A: -1.54

Q: What about the z-score [10] of the same molecule?
A: 2.21 (inactive)

Q: Which z-score [1] does the source give for `COc1ccc([Si](C)(C)[C@H]2[C@H](CCO)O[C@@]3(C(=O)N(Cc4cccc(NC(=O)[C@H](C)O)c4)c4ccccc43)[C@@H]2C)cc1` here?
A: -2.82

Q: And the z-score [2]?
A: -0.401

Q: And the z-score [3]?
A: -4.52

Q: And the z-score [4]?
A: -2.63

Q: And the z-score [5]?
A: -4.36

Q: What about the z-score [6] of the same molecule?
A: -2.89

Q: What about the z-score [7] of the same molecule?
A: 1.46 (inactive)

Q: What about the z-score [8] of the same molecule?
A: -1.02

Q: And the z-score [9]?
A: -2.35

Q: What about the z-score [10] of the same molecule?
A: -4.28 (inactive)

Q: With `COCCCNC(=O)[C@]1(CCC(=O)OC(C)(C)C)N=C(c2ccc(OCCCO)cc2)O[C@@H]1c1ccccc1N=[N+]=[N-]` as the molecule, how does the z-score [1] read?
A: -0.771

Q: What about the z-score [2] of the same molecule?
A: 0.463

Q: What about the z-score [3] of the same molecule?
A: -0.0574

Q: What about the z-score [4] of the same molecule?
A: -0.744

Q: And the z-score [5]?
A: -0.387

Q: And the z-score [6]?
A: 1.75

Q: What about the z-score [7] of the same molecule?
A: 3.61 (inactive)

Q: And the z-score [8]?
A: -0.69

Q: And the z-score [9]?
A: -0.984

Q: And the z-score [10]?
A: 0.576 (inactive)

Q: Which z-score [1] does the source give for `CCCCC(=C=CC[C@H](O)c1ccccc1OCCO)C[C@H](O)COCc1ccccc1` here?
A: 0.395

Q: And the z-score [2]?
A: 0.0907

Q: What about the z-score [3] of the same molecule?
A: 0.514

Q: And the z-score [4]?
A: -2.92

Q: What about the z-score [5] of the same molecule?
A: -1.29

Q: What about the z-score [6] of the same molecule?
A: -0.0498

Q: What about the z-score [7] of the same molecule?
A: -0.643 (inactive)

Q: And the z-score [8]?
A: -0.621

Q: What about the z-score [9] of the same molecule?
A: -0.611

Q: And the z-score [10]?
A: 0.189 (inactive)

Q: For `C=COC[C@H]1CN2[C@@H](CC[C@@H](C)[C@@H]2c2ccc(Br)cc2)C(=O)O1`, which z-score [1] is on record?
A: 0.197

Q: And the z-score [2]?
A: 0.34

Q: What about the z-score [3] of the same molecule?
A: 1.3

Q: What about the z-score [4] of the same molecule?
A: 0.48

Q: And the z-score [5]?
A: -0.228

Q: And the z-score [6]?
A: 0.244

Q: And the z-score [7]?
A: 1.39 (inactive)

Q: And the z-score [8]?
A: -0.56

Q: What about the z-score [9] of the same molecule?
A: 0.252

Q: And the z-score [10]?
A: -0.0242 (inactive)

Q: Which z-score [1] does the source give for `C/C=C\[C@@H](NCc1ccccc1Br)[C@@H](O)Cc1ccccc1` here?
A: -1.17

Q: And the z-score [2]?
A: 1.43

Q: And the z-score [3]?
A: -1.44

Q: What about the z-score [4] of the same molecule?
A: -1.53

Q: What about the z-score [5] of the same molecule?
A: -3.29

Q: What about the z-score [6] of the same molecule?
A: -1.34

Q: And the z-score [7]?
A: 0.0182 (inactive)

Q: And the z-score [8]?
A: -0.926

Q: And the z-score [9]?
A: -0.0951

Q: And the z-score [10]?
A: -0.29 (inactive)

Q: Which results are given for `COc1ccc([Si](C)(C)[C@@H]2[C@@H](CC(=O)N3CCC[C@H]3CO)O[C@]3(C(=O)N(Cc4cccc(N5CCC5=O)c4)c4ccccc43)[C@H]2C)cc1`?
A: z-score [1]: -0.208; z-score [2]: -1.34; z-score [3]: -4.16; z-score [4]: -2.71; z-score [5]: -4.33; z-score [6]: -0.729; z-score [7]: 0.999 (inactive); z-score [8]: -1; z-score [9]: -2.19; z-score [10]: -1.39 (inactive)

Q: With `O=C1[C@H]2[C@H]3[C@H](O)[C@H](O)CC(=NOC[C@@H](O)COCc4ccco4)[C@H]3CC[C@H]2C(=O)N1Cc1ccc2c(c1)OCO2` as the molecule, how does the z-score [1] read?
A: -0.259

Q: And the z-score [2]?
A: -0.672

Q: What about the z-score [3] of the same molecule?
A: -1.05

Q: And the z-score [4]?
A: -0.642

Q: What about the z-score [5] of the same molecule?
A: -0.334

Q: What about the z-score [6] of the same molecule?
A: -0.41

Q: And the z-score [7]?
A: -0.339 (inactive)

Q: What about the z-score [8] of the same molecule?
A: -0.149

Q: What about the z-score [9] of the same molecule?
A: -0.635

Q: And the z-score [10]?
A: -0.138 (inactive)

Q: Which results are given for `O=C(NN=C1C[C@@H](O)[C@@H](O)[C@@H]2[C@@H]3C(=O)N(c4cccc(Oc5ccccc5)c4)C(=O)[C@@H]3CC[C@@H]12)OCc1ccccc1`?
A: z-score [1]: 0.359; z-score [2]: 0.51; z-score [3]: -0.492; z-score [4]: -0.0408; z-score [5]: -0.238; z-score [6]: -0.659; z-score [7]: -0.0191 (inactive); z-score [8]: 0.682; z-score [9]: 0.615; z-score [10]: 0.413 (inactive)

Q: With `C=CC[C@@H]1C=C[C@H](ON=C(C)CCN2CCc3nc(CC)c(CC)cc3C2)[C@@H](CO)O1` as the molecule, how does the z-score [1] read?
A: 1.36

Q: What about the z-score [2] of the same molecule?
A: 1.06

Q: What about the z-score [3] of the same molecule?
A: -1.47

Q: What about the z-score [4] of the same molecule?
A: -0.727

Q: And the z-score [5]?
A: 0.121

Q: And the z-score [6]?
A: 3.09

Q: What about the z-score [7] of the same molecule?
A: -1.31 (inactive)

Q: What about the z-score [8] of the same molecule?
A: 0.0868

Q: And the z-score [9]?
A: -0.587

Q: And the z-score [10]?
A: 0.097 (inactive)

Q: For `O=C1[C@H]2[C@H]3[C@H](O)[C@H](O)CC(=NO[C@@H]4O[C@H](CO)[C@@H](O)[C@H](O)[C@H]4O)[C@H]3CC[C@H]2C(=O)N1Cc1ccc2c(c1)OCO2`, which z-score [1] is on record?
A: 1.26

Q: What about the z-score [2] of the same molecule?
A: -1

Q: What about the z-score [3] of the same molecule?
A: -0.254

Q: What about the z-score [4] of the same molecule?
A: -0.19

Q: And the z-score [5]?
A: 0.0119

Q: And the z-score [6]?
A: -0.102

Q: And the z-score [7]?
A: 0.48 (inactive)

Q: What about the z-score [8] of the same molecule?
A: -0.0781

Q: What about the z-score [9] of the same molecule?
A: -1.13

Q: And the z-score [10]?
A: 0.443 (inactive)
